Screens deposited in PubChem BioAssay by National Center for Advancing Translational Sciences (NCATS).
This is a sample that favours compounds with a hit; in the whole collection about 9.4% have one here.
FLuc modulator: qHTS profiling assay for firefly luciferase inhibitor/activator using purifed enzyme and Km concentrations of substrates (counterscreen for miR-21 project) | purified FLuc, Km substrates, luminescence inhibition | Potency, µM (top dose mostly 57.5 µM), inactives show top-dose activity change, negative = inhibition, usual class: inhibitors | Luciferin 4-monooxygenase (Photinus pyralis), P08659 | 360,000 tested, 6.9% active;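 note: plate controls were vehicle for no effect and reference inhibitor for full effect; nearly all actives have a fitted effect of over 55% in size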
Target sequence (P08659 whole entry, looked up): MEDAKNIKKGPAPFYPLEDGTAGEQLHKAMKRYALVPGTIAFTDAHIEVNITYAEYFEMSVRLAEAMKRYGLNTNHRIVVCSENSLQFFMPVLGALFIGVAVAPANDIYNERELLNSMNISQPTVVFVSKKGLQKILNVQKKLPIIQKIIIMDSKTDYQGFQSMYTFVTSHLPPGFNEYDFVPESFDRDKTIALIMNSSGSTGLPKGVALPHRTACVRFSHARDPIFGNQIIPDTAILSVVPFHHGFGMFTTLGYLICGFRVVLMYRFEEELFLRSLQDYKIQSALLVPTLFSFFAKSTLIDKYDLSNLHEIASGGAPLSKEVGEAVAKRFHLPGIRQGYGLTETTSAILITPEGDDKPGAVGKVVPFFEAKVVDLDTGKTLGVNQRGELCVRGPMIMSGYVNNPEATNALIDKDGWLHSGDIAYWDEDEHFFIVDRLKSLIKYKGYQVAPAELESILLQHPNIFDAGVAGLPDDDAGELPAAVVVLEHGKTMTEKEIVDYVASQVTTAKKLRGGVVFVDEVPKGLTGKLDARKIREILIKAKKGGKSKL
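Purified P. pyralis luciferase (10nM final) with 10uM D-luciferin and 10uM ATP (Km levels) in 50mM Tris acetate pH 7.5, 10mM Mg acetate, 0.01% Tween-20, 0.05% BSA; qHTS 6-point titration, ~60 µM downward; luminescence read.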
NPC1 prom act: qHTS Assay for NPC1 Promoter Activators; Huh7 NPC1 promoter luciferase reporter, 24 h; 320,000 tested, 2.4% active; Potency, µM (titrated, usually from 9.22 µM), inactives show at the highest dose activation, actives largely listed as activators; AID 485313, 2010; note: % of control where 0% means no effect; nearly all actives have a fitted effect of over 60% in size
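In 1536-well qHTS, Huh7 cells harboring an NPC1 promoter–luciferase construct received compound for 24 h; activation was quantified by luminescence following luciferase reagent addition.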
ELG1 DNA repair: qHTS screen for small molecules that inhibit ELG1-dependent DNA repair in human embryonic kidney (HEK293T) cells expressing luciferase-tagged ELG1; AID 504467, 2011; Potency, µM (titrated, usually from 46.1 µM), for inactives: at the top dose activity change, negative = inhibition, usual class: inhibitors; HEK293T ELG1-luciferase reporter, luminescence, 16 h; DNA damage induced by 5-fluorouridine; 330,000 tested, 2.3% active; note: % is set by controls: 0 for no effect and ±100 for the full control effect; nearly all actives have a fitted effect of over 55% in size
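Reporter activity after DNA damage by 5-fluorouridine is monitored. Compound-treated cells incubate 16 hr at 37 °C, then ONE-Glo is added for 30 min before luminescence reading.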
Rab9 prom act: qHTS Assay for Rab9 Promoter Activators. Potency, µM (top dose mostly 9.22 µM), for the others: at the top dose activation, negative = inhibition, hits mostly activators. AID 485297, 2010. Huh7 Rab9 promoter-luciferase reporter, luminescence, 24 h. 320,000 tested, 2.8% active; note: % of control where 0% means no effect; nearly all actives have a fitted effect of over 60% in size
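Cell-based reporter: Huh7 stable for Rab9 promoter-driven luciferase, plated in reduced-serum medium with 10% FBS at 1500 cells/well, compound-treated 24 h at 37 °C, luminescence read after 10 min reagent.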
SMN2 splice enh: qHTS Assay for Enhancers of SMN2 Splice Variant Expression; HEK293 SMN2-luciferase splicing reporter, luminescence, 30-36 h; Potency, µM (highest dose often 46.1 µM), for the others: at the highest dose activity change, positive = activation, hits mostly activators; 210,000 tested, 2.8% active; note: % of control where 0% means no effect; nearly all actives have a fitted effect of over 55% in size
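HEK293 cells carry an SMN2 […]–luciferase reporter in which exon 7 inclusion puts luciferase in frame. Cells were plated 10-12 h before compound addition, then incubated 30-36 h at 37C. ONE-Glo luminescence was read; sodium butyrate at 4.5 mM final served as control.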
ELG1 genotox: qHTS screen for small molecules that induce genotoxicity in human embryonic kidney (HEK293T) cells expressing luciferase-tagged ELG1 | HEK293T ELG1-luciferase reporter, luminescence, 16 h | 330,000 tested, 1.3% active | AID 504466, 2011 | Potency, µM (titrated, usually from 46 µM), for inactives: at the top dose activity change, positive = activation, actives largely listed as activators; note: % of control where 0% means no effect; nearly all actives have a fitted effect of over 60% in size
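HEK293T cells expressing luciferase-tagged ELG1 were treated with compound or DMSO for 16 hr at 37°C. Luciferase activity was then read after 30 min with ONE-Glo at room temperature; rising signal flags genetic stress.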
* marks the source's active call; other numbers are inactive results; ? = inconclusive; / = no result shown; [ ] = dose if it differs, or a comment. Calls come from the whole dose curve; as a rule, active = well fitted curve in the direction sought with a large enough effect; inconclusive = small, poorly fitted or top-dose-only effect, or another doubt; inactive = no such curve, though single readings can be large; an effect the other way counts as inactive or inconclusive. Potency is the fitted concentration of half-maximal effect.

SMILES | FLuc modulator | NPC1 prom act | ELG1 DNA repair | Rab9 prom act | SMN2 splice enh | ELG1 genotox
CCc1nnc(SCC(=O)Nc2ccc(N3CCOCC3)cc2)n1C | 21.3µM* | -0.9% | ? | 6.2% | / | 9.4%
COc1ccc(CNc2ncnc3c2cnn3-c2ccc(C)c(C)c2)cc1 | -7.2% | / | / | / | / | /
Cc1ccccc1C(=O)NNc1ncnc2c1cnn2-c1cccc(Cl)c1 | 3.6% | / | / | / | / | /
CCn1c(=O)c2c(n3c(=S)[nH]nc13)-c1ccccc1CC21CCCCC1 | 15.1µM* | -5.3% | -7.9% | 2.4% | -17.9% | 4.9%
Cc1ccc(-c2cc(C(=O)Nc3cc(C)on3)c3ccccc3n2)cc1 | -13.5% | -1.3% | -0.4% | 5.8% | 3.0% | -0.1%
CN(Cc1ccco1)S(=O)(=O)c1nnc(NC(=O)c2cccc(Cl)c2)s1 | 26.9µM* | 29.1% | -18.5% | 24.9% | / | -2.3%
COc1cc(C(=O)N2CCN(c3ccc(Nc4ccccc4)nn3)CC2)cc(OC)c1OC | -8.6% | / | / | / | / | /
CCOc1cc(C(=O)NCc2ccc3c(c2)CCN3C(=O)CC)cc(OCC)c1OCC | -18.6% | / | / | / | -1.9% | /
Cc1ccc(NC(=O)COC(=O)c2cccc3c2C(=O)c2ccccc2C3=O)c(C)c1 | 6.4% | -3.0% | 10.3µM* | -5.5% | -13.1% | -12.9%
CCOC(=O)c1cnc2c(OC)cccc2c1N1CCN(c2ccccc2F)CC1 | -0.4% | / | / | / | -0.9% | /
CCC1OC(=O)C(C)[C@@H](O[C@H]2C[C@@](C)(OC)C(O)C(C)O2)C(C)[C@@H](O[C@@H]2OC(C)CC(N(C)C)C2O)[C@@](C)(O)CC(C)CN(C)C(C)C(O)[C@]1(C)O (stereo not given in full) | / | / | / | / | 0.2% | /
CCc1ccc(NC(=O)c2cc(C)on2)cc1 | 3.01µM* | 0.501µM* | ? | 0.891µM* | 6.31µM* | ?
O=C(N/N=C/C1CC2CCC1C2)c1c[nH]c2ccccc12 (stereo not given) | 4.78µM* | 0.3% | -12.1% | -3.8% | / | -0.9%
CN1CCN(C(=O)c2cc(COc3c(F)cccc3F)on2)CC1c1ccccc1 (stereo not given) | ? | -1.9% | ? | -5.6% | / | -14.1%
CCOc1ccc2nc(SCC(=O)NC3CC3)sc2c1 | 5.4% | ? | -2.7% | ? | / | -7.9%
Cc1cc(C)nc(SCc2ccc(C(=O)N/N=C/c3ccccc3C(=O)O)cc2)n1 | ? | -2.6% | 3.4% | -10.5% | 10.4% | -0.2%
COCCn1c(SCC(=O)c2ccc3c(c2)OCCO3)nnc1-c1ccco1 | -13.4% | -3.9% | 3.9% | 2.5% | 17.9% | -10.4%
COc1ccc(OC)c(/C=N\NC(=O)c2cc3c(ccc4ccccc43)o2)c1 | -14.2% | 2.0% | 16.4µM* | 4.1% | / | -8.8%
Fc1ccc(/C=N/NC(=S)Nc2ccc(Cl)cc2Cl)cc1 | -0.9% | -32.3% | -4.4% | -22.0% | / | 1.8%
CC(=O)N1CCc2cc(Br)cc(S(=O)(=O)NCCc3cccc(C)c3)c21 | -2.1% | / | / | / | / | /
CC(C)(C)c1ccc(C(=O)NC(=S)NCC2CCCO2)cc1 (stereo not given) | 26.9µM* | 6.9% | ? | 12.5% | / | 3.7%
Cc1ccc(Nc2ncnc3c2cnn3-c2ccccc2)c(C)c1 | 19µM* | / | / | / | / | /
COc1cc(OC)cc(C(=O)Nc2ccc3c(c2)N(C2CCCC2)C(=O)c2ccccc2S3)c1 | -4.6% | / | / | / | / | /
CCOc1ccc(NC(=O)Cn2c(=O)c(CNc3ccc(OC)cc3)cc3ccc(OC)cc32)cc1 | -0.7% | / | / | / | / | /
O=S(=O)(c1ccc(NC(=S)N/N=C/c2ccc(O)c(O)c2)cc1)N1CCOCC1 | 16.9µM* | -1.6% | -11.4% | -4.8% | / | 3.0%
SMILES | FLuc modulator | NPC1 prom act | ELG1 DNA repair | Rab9 prom act | SMN2 splice enh | ELG1 genotox
O=C(O)CNC(=O)c1ccc(CO)o1 | / | / | / | / | 0.6% | /
COC(=O)c1sccc1N/N=C/c1cccc(OC)c1O | 0.953µM* | 3.55µM* | ? | 3.16µM* | 0.562µM* | ?
Oc1ccccc1-c1cc(-c2ccccc2)no1 | 0.849µM* | 5.62µM* | ? | ? | 3.16µM* | ?
COc1ccc(COc2cc(-c3cccc(OC)c3)nc3ccc(NC(=O)c4ccc(OC)cc4)cc23)cc1 | -1.1% | -16.0% | 4.11µM* | -2.0% | -39.0% | 0.5%
O=C1CN(c2ccccc2)C(=S)N1C(=O)c1ccccc1 | 23.9µM* | ? | ? | 3.98µM* | / | ?
CCN(CC)S(=O)(=O)c1ccc(C)c(NC(=O)Cn2cnc3cc([N+](=O)[O-])ccc3c2=O)c1 | -19.5% | -9.1% | 16.4µM* | -0.2% | -4.1% | -6.8%
Cc1cc(C)c2nc3s/c(=C/c4ccccc4)c(=O)n3c2c1 | ? | ? | 23.2% | 1.26µM* | -2.2% | 3.2%
CCN(CC)c1ccc(NC(=O)CCc2nc3cccnc3n2Cc2cccs2)c(C)c1 | -12.4% | / | / | / | -0.4% | /
CC1Cc2cc(/C=C3/SC(=S)N(C)C3=O)ccc2O1 (stereo not given) | 1.07µM* | ? | ? | ? | / | ?
Cc1cc(C(=O)CSc2nc3ccccc3c(=O)[nH]2)c(C)n1CC1CCCO1 (stereo not given) | 13.5µM* | 15.7% | -0.5% | ? | -52.9% | 14.5%
Cc1ccc(/C=N/NC(=O)c2ccco2)s1 | 15.1µM* | 3.16µM* | ? | 3.16µM* | ? | ?
O=C(O)c1ccc(-c2ccc(/C=c3/sc4nc5ccccc5n4c3=O)o2)cc1Cl | 19µM* | 4.9% | 8.3% | 12.2% | / | -0.1%
CCC(=O)N1CCc2cc(CNS(=O)(=O)c3ccc(CC(C)C)cc3)ccc21 | -11.0% | / | / | / | / | /
O=C(CSc1ccc(-c2nc3ccccc3[nH]2)cn1)N1CCN(C(=O)c2ccco2)CC1 | 10.7µM* | -0.7% | 16.4µM* | 10.2% | -11.8% | -15.1%
Cc1ccc(NC(=O)Cn2nc(C)c3nn(-c4ccc(Cl)cc4)c(C)c3c2=O)cc1F | -3.2% | / | / | / | / | /
CCOC(=O)C1CCN(C(=O)c2oc3ccc(S(=O)(=O)N4CC(C)CC(C)C4)cc3c2C)CC1 (stereo not given) | 1.5% | -11.7% | 10.3µM* | -19.3% | -30.1% | ?
CCOC(=O)c1cc(-c2ccncc2)nc2c1c(C)nn2-c1ccccn1 | -4.8% | -4.2% | 23.1µM* | 5.2% | -5.5% | -1.5%
COc1ccc2nc(Nc3nc(C)c(C(C)=O)s3)sc2c1 | 4.78µM* | 2.82µM* | ? | 2.51µM* | 17.4% | ?
c1ccc2sc(Sc3ncnc4sccc34)nc2c1 | 0.953µM* | -6.9% | -3.3% | -14.7% | ? | 0.2%
